The structures appear in SMILES notation. Screen size: about 340,000 compounds; about 2,100 (0.62%) were called active. Not all results are given here. Measured potencies and affinities stand elsewhere. Values without a mark were called inactive.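 Rule for the calls: active = first-screen hits whose inhibition reached a set limit at any dose in the follow-up dose series; inconclusive = inhibition above the set first-screen limit but never retested; inactive = the rest.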

Rac GTPase-activating protein 1 (Homo sapiens), sequence (Q9H0H5 whole entry, looked up): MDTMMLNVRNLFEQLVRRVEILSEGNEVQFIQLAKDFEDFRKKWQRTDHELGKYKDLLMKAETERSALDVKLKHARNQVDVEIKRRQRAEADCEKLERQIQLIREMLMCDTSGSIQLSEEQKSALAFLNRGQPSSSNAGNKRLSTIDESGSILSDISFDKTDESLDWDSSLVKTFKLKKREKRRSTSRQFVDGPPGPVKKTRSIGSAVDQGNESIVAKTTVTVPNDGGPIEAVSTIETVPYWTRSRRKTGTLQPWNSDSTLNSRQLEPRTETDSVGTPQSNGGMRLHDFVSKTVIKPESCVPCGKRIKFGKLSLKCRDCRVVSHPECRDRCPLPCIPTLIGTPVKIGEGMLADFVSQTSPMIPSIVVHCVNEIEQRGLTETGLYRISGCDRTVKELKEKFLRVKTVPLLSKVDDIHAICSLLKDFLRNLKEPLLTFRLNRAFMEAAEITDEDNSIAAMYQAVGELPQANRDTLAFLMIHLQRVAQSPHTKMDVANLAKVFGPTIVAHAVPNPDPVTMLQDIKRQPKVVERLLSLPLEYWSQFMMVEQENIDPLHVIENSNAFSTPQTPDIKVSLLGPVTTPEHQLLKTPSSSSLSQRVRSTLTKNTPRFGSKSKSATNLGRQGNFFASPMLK

This experiment concerns the target Rac GTPase-activating protein 1 (Homo sapiens) (UniProt Q9H0H5). The experiment is described as follows: blockers of MgcRacGAP-driven Rac1 GTP hydrolysis – biochemical, ADP Hunter fluorescence, primary and confirmatory, confirmation (AID 624330).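 Note: fluorescence reports GDP produced by GAP-driven GTP hydrolysis.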 The note with it: MgcRacGAP-stimulated Rac1 GTP hydrolysis, at 30 µM, hits give high values, GST-tagged Rac1 F28L mutant substrate.
On to `C/C(=N\NC(=O)Cn1cnc2ccccc21)c1cccs1`, for which the inhibition was 4.15%.
In the case of `COc1ccc2c3n(nc2c1)CCN=C3c1ccc(C)cc1`, the inhibition was 4.94%.
As for `COc1cccc(-c2cc(C(=O)NC3CCCCC3)no2)c1`, the figure is 6.22%; as for `O=C(NCc1ccccc1)C12CC3CC(CC(Br)(C3)C1)C2`, 5.84%.
As to `O=C1CCC(=O)N(c2ccccc2)N1`, the inhibition was 3.91%.
With `O=C1CCN(S(=O)(=O)c2ccccc2)N1`, the inhibition is -45.5%.
As to `Cc1[nH]c(-c2ccc(F)cc2)cc1C(=O)N1CCN(c2cccc(Cl)c2)CC1`, the inhibition was 21.1%.
Consider `COC(=O)Cn1ccc(N(C)C)c(C#N)c1=O`, for which the inhibition is -1.06%.
Then `CCOC(=O)N1CCN(Cc2nc(-c3ccc(Cl)cc3)no2)CC1`, with 0.28%; and `CC(C)Oc1cccc(C(=O)NC(=S)Nc2ccc(Cl)c(C(=O)O)c2)c1`, with 0.71%.
`O=C(CCNC(=O)C1CCN(S(=O)(=O)c2ccc(F)cc2)CC1)NCCc1ccc(Cl)cc1`: the inhibition was 1.71%.
With `CCCN(CC(=O)Nc1ccc(F)c(F)c1F)C(=O)c1ccc2c(=O)n3c(nc2c1)CCC3`, the inhibition was 1.86%.
As to `CC1(Cc2cn(CCC#N)c3ccccc23)OCCO1`, the inhibition is 15.8%.
For `N#CCCn1cc(CNC2CCC(O)CC2)c2ccccc21` (stereo not drawn), the inhibition was 3.99%.
For the compound `CCCCCC(=O)NC(NC(=S)NC1CCS(=O)(=O)C1)C(Cl)(Cl)Cl` (stereo not drawn), the inhibition was 8.9%.
As for `Cc1cccc(OCCSc2nc(N)cc(N)n2)c1`, the figure is 25.9%; as for `O=C(N/N=C/c1ccc[nH]1)c1ccc([N+](=O)[O-])cc1`, 13.2%.
As for `O=[N+]([O-])c1ccc(C=NNc2ccccc2)cc1`, the inhibition was 0.7%.
With `Nc1c(N(CCO)C(=O)C2CCCC2)c(=O)[nH]c(=O)n1Cc1ccccc1`, the inhibition was 2.35%.
Regarding `Cc1cc(C)cc(NC(=O)C2(c3ccccc3)CC2(Cl)Cl)c1` (stereo not drawn), the inhibition is 8.14%.
Then `COc1ccc(/C=N/N2CCN(C3c4ccccc4-c4ccccc43)CC2)cc1O`, with 11.6%; and `CN(C(=O)CSc1nc2[nH]ncc2c(=O)[nH]1)c1ccccc1`, with 2.08%; and `Brc1ccc2[nH]ncc2c1`, with 3.94%.
As for `C=CCOc1ccc(C=Nc2ccc(OC)cc2)c(O)c1`, the inhibition is 12%.
In the case of `Cc1ccc(O)c(/C=N/NC(=O)c2[nH]ncc2Br)c1`, the inhibition is 0.98%.
Regarding `Oc1c(Br)cc(Br)cc1C=Nc1ccc2[nH]ncc2c1`, the inhibition was 17.9%.
Then `CC1(C)CC(=O)C(C=Nc2ccc3[nH]ncc3c2)=C(O)C1`, with 6.45%; and `COc1cccc(N=Cc2ccc(O)cc2O)c1`, with 8.51%; and `CCOC(=O)c1nc(NNC(C)=O)sc1C`, with 0.96%.
With `Cc1nc2nc(-c3cccs3)[nH]c2cc1Br`, the inhibition was 10.5%.
Regarding `Cc1cccc(NC(=O)c2nc(-c3ccccc3)n(-c3ccccc3)n2)c1C`, the inhibition was 10.4%.
As for `Cc1nnc(CN(C)C(=O)CC2C(=O)NCCN2Cc2ccccc2C)o1` (stereo not drawn), the inhibition was -0.43%.
Turning to `Cc1nc(CNS(=O)(=O)c2cc(C)c(C)cc2C)cs1`, the inhibition is 10.2%.
On to `Nc1ccc(SCc2cccnc2)cc1`, for which the inhibition is 14%.
As to `CC(C)(C)OC(=O)N1CCN(C(=O)c2[nH]cnc2C(=O)Nc2ccc(Cl)cc2)CC1`, the inhibition is 8.41%.
On to `O=C(NCc1cccnc1)C1CCN(S(=O)(=O)c2cccs2)CC1`, for which the inhibition was 8.85%.
For the compound `Cc1ccc(S(=O)(=O)Nc2ccc(N(C)S(=O)(=O)c3ccc(C)cc3)cc2)cc1`, the inhibition is 3.88%.
As for `Cc1ccc(NC(=O)COC(=O)C(NS(=O)(=O)c2ccc(Cl)cc2)C(C)O)cc1` (stereo not drawn), the figure is 4.48%.
Then `O=S(=O)(Nc1ccncc1)c1ccc(Cl)cc1`, with 2.85%.
Regarding `CCN(c1ccc(NS(=O)(=O)c2cc(Cl)ccc2Cl)cc1)C(C)C`, the inhibition is 10.2%.
Regarding `CC(=O)N(C)c1ccc(NS(=O)(=O)c2cc(Cl)ccc2Cl)cc1`, the inhibition is 11.1%.
Consider `CC(=O)Nc1ccc(S(=O)(=O)N[C@@H](C)C(=O)OCc2ccc(Cl)cc2)cc1`, for which the inhibition was 3.47%.
For `CSc1ccc(S(=O)(=O)Nc2ccc(S(=O)(=O)Nc3ccc(C)cc3)cc2)cc1`, the inhibition is 8.03%.
As to `CN(C)c1ccc(S(=O)(=O)c2ccc(Cl)cc2)cc1`, the inhibition is -2.71%.
Turning to `O=C(CCSc1ccc(Cl)cc1)NCc1ccccn1`, the inhibition was 14.8%.
Turning to `CC(=O)CC(=O)Nc1ccc(Cl)cn1`, the inhibition is 4.78%.
For `CCOC(=O)N1CCC(N2CCN(S(=O)(=O)c3ccc([N+](=O)[O-])cc3)CC2)CC1`, the inhibition is 30.9%.
On to `COc1ccc2nc(NC(=O)CSc3cn[nH]n3)sc2c1`, for which the inhibition was 6.06%.
As to `Nc1ccccc1NC(=O)NC(=O)c1ccccc1`, the inhibition is 12.1%.
As for `COC(=O)Cn1cc(/C=N/NC(=O)COc2cccc3cccnc23)c2ccccc21`, the inhibition was 5.77%.
For `Cc1cc(C(=O)Nc2sccc2C#N)c2ccccc2n1`, the inhibition is 12%.
Then `Cn1nnc(NC(=O)c2ccc(Br)o2)n1`, with 11.1%.
In the case of `COCc1ccc(CN2CCC(N3CCC(C(=O)N4CCCC4)CC3)CC2)o1`, the inhibition is 1.64%.
As for `CN(CC(=O)Nc1ccc(F)cc1)C(=O)c1cccc(NS(=O)(=O)c2ccccc2)c1`, the inhibition is 5.16%.
Take `COCCNC(=O)/C(C#N)=C/c1c(N2CCN(c3ccc(OC)cc3)CC2)nc2c(C)cccn2c1=O`: the inhibition was 31.4%.
As to `COCCCNC(=O)/C(C#N)=C/c1c(N2CCN(c3ccccc3)CC2)nc2c(C)cccn2c1=O`, the inhibition is 10.4%.
As for `OCCNCc1c(OCc2ccc(Cl)cc2)ccc2ccccc12`, the inhibition is 8.81%.
On to `CCc1ccc(NC(=O)CCNC(=O)Cn2cnc3ccccc3c2=O)cc1`, for which the inhibition is 9.24%.
Consider `COc1ccc(-n2c(C)cc(/C=C3\C(=N)N4N=C(CC(=O)N5CCOCC5)SC4=NC3=O)c2C)c(OC)c1`, for which the inhibition is -2.43%.
In the case of `Cc1cc(-c2ccc3ccccc3c2)n2ncnc2n1`, the inhibition is -7.09%.
As for `Cc1cc(-c2ccccc2)n2ncnc2n1`, the figure is 6.89%; as for `COc1ccc(NC(=O)CCCc2ccccc2)c(OC)c1`, 6.75%; as for `CNC(=O)CC1C(=O)N(Cc2ccccc2)C(=S)N1NC(=O)c1cccc(F)c1` (stereo not drawn), -0.78%.

As usually defined, the inhibition is the drop in the measured response relative to a control, in per cent.

The record behind these values is PubChem BioAssay AID624330 (Southern Research Specialized Biocontainment Screening …, 2012).
